Source: PubChem
PI5P4K alpha inh: inhibitors of human PI5P4K alpha; P48426; PI5P4Kalpha enzyme, ADP-Glo luminescence, 60 min; hits give low values; max response, %; 330,000 compounds, 1.2% hits; AID 652105; active means max response of -50% or lower; inconclusive means between -30% and -50%; inactive means -30% or higher; further: value at the top dose of about 77 µM
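Enzyme plus substrate dispensed, test compounds pinned in, then ATP (5 microM final) added. After 60 min at RT, ADP-Glo reagent 1 for 45 min and reagent 2 for 30 min preceded luminescence imaging.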
PI4K2A inh: inhibitors of human PI4K2A; Q9BTU6; purified PI4K2A, ADP-Glo luminescence, 1 h; hits give low values; activity change, negative = inhibition, % at 76.9 µM; 420,000 compounds, 0.13% hits; AID 1346378; in the data active means activity change below about -50%; inconclusive means mostly about -30% to -49%;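 further: -100% = wells without enzyme as full effect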
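ADP-Glo luminescence measured ADP generated by PI4K2A enzyme (4 ug/mL before mixing) with 1.2 mM PI substrate (pre-mix) and 300 microM ATP (pre-mix). Tris pH7.5 buffer with MgCl2, Triton X-100; 1 h reaction at ambient temperature.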
Akt phos inh: blocks phosphorylation of Akt; Neuro2A IGF-stimulated pAkt S473 HTRF, 20 min; hits give low values; activity change, % for hits at 50 µM; 360,000 compounds, 0.32% hits; AID 651550; in the data active means activity change below about -80%; inconclusive means mostly about -51% to -80%
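Neuro2A cells (4,500/well, DMEM with 0.5% FBS) were treated with compound at a single 50 µM final concentration, stimulated with 6 nM IGF for 20 min at 37 °C, and lysed. Phospho-Akt Ser473 was read by HTRF as 665/615 ratio ×10^4.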
Six1-Eya2 inh: blocks human Six1 binding to Eya2; Q15475+O00167; AlphaScreen GST-Six1/His-Eya2 binding, biochemical; hits give low values; activity change, % (concentration not given with the values); 360,000 compounds, 0.56% hits; AID 651725
Target sequence (O00167 whole entry, looked up): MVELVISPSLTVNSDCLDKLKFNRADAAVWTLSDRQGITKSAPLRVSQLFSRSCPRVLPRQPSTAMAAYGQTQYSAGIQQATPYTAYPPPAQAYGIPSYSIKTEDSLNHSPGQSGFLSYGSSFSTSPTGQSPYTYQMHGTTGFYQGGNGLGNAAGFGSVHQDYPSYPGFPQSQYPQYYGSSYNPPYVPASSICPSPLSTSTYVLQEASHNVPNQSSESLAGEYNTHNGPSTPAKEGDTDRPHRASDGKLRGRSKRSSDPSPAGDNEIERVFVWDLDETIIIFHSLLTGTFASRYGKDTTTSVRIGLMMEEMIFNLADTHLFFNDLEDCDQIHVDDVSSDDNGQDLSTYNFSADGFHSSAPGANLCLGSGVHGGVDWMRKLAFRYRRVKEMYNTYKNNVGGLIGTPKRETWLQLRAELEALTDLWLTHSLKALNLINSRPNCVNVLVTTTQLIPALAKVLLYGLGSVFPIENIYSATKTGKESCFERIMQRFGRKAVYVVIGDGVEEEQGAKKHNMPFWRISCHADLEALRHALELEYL
Target sequence (Q15475 whole entry, looked up): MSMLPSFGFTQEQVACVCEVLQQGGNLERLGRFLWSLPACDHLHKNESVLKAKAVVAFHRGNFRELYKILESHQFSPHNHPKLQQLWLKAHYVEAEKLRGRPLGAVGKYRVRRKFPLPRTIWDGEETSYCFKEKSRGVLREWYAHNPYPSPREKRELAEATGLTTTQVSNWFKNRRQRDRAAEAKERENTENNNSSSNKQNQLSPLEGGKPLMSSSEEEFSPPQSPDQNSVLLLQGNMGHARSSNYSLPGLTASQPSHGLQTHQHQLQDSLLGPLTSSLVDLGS
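GST-Six1 + His-Eya2 (5X stock: 250/500 nM); Tris pH 8.0, 300 mM NaCl, 0.05% BSA, 0.02% Tween 20; GSH donor/Ni acceptor beads; 1 h 37 °C dark; AlphaScreen readout.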
CtBP-E1A blk: blocks the CtBP interaction with E1A; AlphaScreen GST-E1A/His-CtBP binding, 1536-well; hits give low values; activity change, % (concentration not given with the values); 340,000 compounds, 0.49% hits
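GST-E1A and His-tagged CtBP (125 nM each as 5X stock) were preincubated with pin-transferred compound for 2 h at 37 °C in the dark, then glutathione donor and nickel acceptor beads were added for 1 h before AlphaScreen reading.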
* marks the source's active call; other numbers are inactive results; i = inactive; ? = inconclusive; / = not tested or not shown; ! = a repeat was not active. A selection: hits, their analogues and other compounds. The true share with any hit is near 1.8%. Unless noted, no stated cut-off is given here; in the data, active means activity change below about -65%; inconclusive means mostly about -30% to -63%; inactive means weaker than that. Unless noted, on the % scale 0 is the no-effect control and ±100 the full control effect.

SMILES | PI5P4K alpha inh | PI4K2A inh | Akt phos inh | Six1-Eya2 inh | CtBP-E1A blk
CC(Oc1cccc(Cl)c1)C(=O)Nc1nc(-c2ccccn2)cs1 (configuration not stated) | -17 | -4 | i | ? | -74*
CC(Oc1ccc(Cl)cc1Cl)C(=O)Nc1cccnc1 (configuration not stated) | 10 | 4 | -112%* | 21 | 24
Cn1nccc1C(=O)Nc1ccc(Cl)cc1 | / | 1 | i | 0 | 7
CCC1CN(C(=O)N2CCC(C(=O)N3CCN(c4cc(C)ccc4C)CC3)CC2)c2ccccc2O1 (configuration not stated) | / | -1 | / | / | /
COC(=O)CN1C(=O)CSc2ccc(S(=O)(=O)Nc3ccc(Cl)cc3C)cc21 | / | 6 | / | / | /
C=C(C)C(=O)N1CC2(CC(c3cccc(NC(=O)/C=C\C=C/C)c3)=NO2)C[C@H]1C(N)=O (some centres not stated) | -20 | ? | i | -19 | 2
Cc1ccc2nc(NC(=O)c3ccccn3)sc2c1 | -9 | -15 | i | -73* | ?
COC(=O)COc1ccc(S(=O)(=O)Nc2ccc(C(N)=O)cc2)cc1Cl | / | 7 | i | 2 | 2
O=C1NN(c2ccccc2)C(=O)C1=Cc1ccccc1O | -5 | 5 | i | -2 | -6
COC(=O)CCC(=O)OC1(C)C(=O)C2=CN(c3ccc(OC)cc3)C(c3ccc(OC)cc3)=CC2=C(Br)C1=O (configuration not stated) | ? | -16 | i | -22 | -18
COC(=O)Cc1ccc2sc(-c3ccccc3)nc2c1 | -9 | -62* | i | 28 | 4
CCOc1cc(/C=C2/C(=O)ON=C2C)cc(Br)c1O | -67* | -1 | i | 0 | /
COc1cccc(N(C(=O)CS(=O)CC(=O)Nc2ccc(F)cc2)C(C(=O)NC2CCCCC2)c2cccs2)c1 (configuration not stated) | -1 | 1 | i | 5 | 0
CCCCN=Cc1c(C)[nH]n(-c2ccccc2)c1=S | -4 | -2 | i | -15 | -6
Cc1ccc(SCCCn2cncn2)cc1 | -4 | 1 | -111%* | 1 | -1
CCCN1C(=O)/C(=C\c2nc3ccccc3c(=O)[nH]2)c2ccccc21 | -13 | 1 | i | 5 | -4
CC1(OC(=O)c2cccs2)C(=O)C=C2C=C3CCCN3C=C2C1=O (configuration not stated) | -60* | ? | i | -10 | -5
Nc1ccccc1N1CCN(C(=O)c2ccccc2)CC1 | -4 | 5 | -103%* | -1 | 3
COc1ccc(-c2onc3ccc(Br)cc23)cc1 | 2 | 0 | i | 12 | 16
COC(=O)c1ccc(NC(=O)N2CCOCC2)cc1 | 2 | 3 | -121%* | -1 | 1
COc1ccccc1-c1cc(NC=O)c2ncc(-c3cccc(C(=O)N(C)C)c3)n2c1 | ? | -9 | i | -26 | -24
COc1cc([N+](=O)[O-])cc(/C=N/NC(=O)C(C)Nc2ccccc2C)c1O (configuration not stated) | -17 | 5 | i | ? | -73*
COc1ccccc1-c1nc(-c2ccccn2)no1 | ? | -64* | i | -4 | -2
Cc1cc(N2CCOCC2)ccc1/C=C1\NC(=O)N(CC(=O)Nc2ccc(F)cc2)C1=O | -5 | -4 | i | -11 | -1
CC1(C)CC(=O)C=C(NCc2ccco2)C1 | -2 | 4 | i | 9 | 5
SMILES | PI5P4K alpha inh | PI4K2A inh | Akt phos inh | Six1-Eya2 inh | CtBP-E1A blk
CC(NC(=O)c1ccc(F)cc1)c1ccc2c(c1)CCCC2 (configuration not stated) | 0 | -4 | i | 2 | 9
O=C(c1ccccc1)c1c[nH]c(C(=O)NCc2cccnc2)c1 | -5 | 11 | -100%* | -13 | -6
O=C(O)c1ccc(-c2nc(-c3cccc(C(F)(F)F)c3)cs2)cc1 | -18 | 3 | i | 1 | 0
C#CCOCCOCCOCCNc1nc(N2CCN(C(=O)[C@H](CCCCN)n3cc(CN)nn3)CC2)nc(N2CCN(C(=O)[C@H](CCC(=O)O)n3cc([C@@H](N)[C@H](C)CC)nn3)CC2)n1 | -1 | -6 | i | 6 | -8
O=C1C=CC(=O)N1Cc1ccccc1 | -86* | 8 | / | 7 | -13
CC(=O)Nc1cccc(/C(C)=N/Nc2ccc(S(=O)(=O)Nc3ccccc3C(=O)O)cc2[N+](=O)[O-])c1 | -72* | -3 | i | -11 | 2
O=C(Nc1ccc(-c2nc3cccnc3s2)cc1)C1CCCO1 (configuration not stated) | ? | -57* | i | -3 | -10
CC(C)[C@H](NC(=O)c1ccccc1F)C(=O)Nc1ccc2c(c1)OCO2 | -5 | 2 | i | -1 | -4
O=C(Nc1nc2ncccn2c1-c1ccc(F)cc1)c1ccccc1 | / | -5 | / | / | /
CCOC(=O)c1c2c3c(c(Cl)ccc3[nH]c1=O)C(=O)c1ccccc1-2 | -22 | 8 | i | -76* | -89*
Cc1ccc(C(=O)N/N=C\c2ccc(-c3ccc([N+](=O)[O-])cc3)o2)cn1 | 1 | 0 | i | -7 | 5
CCn1cc(C(=O)N(C)c2cc(C)ccc2C)c2cc(OC)c(OC)cc2c1=O | / | 0 | / | / | /
O=C(c1sc2cc(F)ccc2c1Cl)N1CCN(c2cccc(Cl)c2)CC1 | 2 | 1 | i | -10 | 0
O=C(NC(NNc1ccc([N+](=O)[O-])cc1)(C(F)(F)F)C(F)(F)F)c1ccc(F)cc1 | -71* | -2 | i | -15 | 1
COC(=O)c1cccc(-n2sc3ccccc3c2=O)c1 | -96* | -12 | i | -14 | -11
CCC(=Nc1ccc(Cc2ccncc2)cc1)c1c(O)n(C)c(=O)n(C)c1=O | 2 | -2 | -121%*! | 9 | -2
CCOC1=CC2=C(C(=O)C(Cl)=CC2=O)[C@@H]2CN(S(=O)(=O)c3ccc(C)cc3)[C@@H](c3ccccc3)[C@H]12 | -107* | -19 | i | ? | ?
